Data as given in PubChem BioAssay (NCI).
The panel holds about 79,000 compounds, 15% with a hit somewhere; the sample as a whole holds those more often. Cut-off read from the data, not from the text of the source: active = growth inhibition above about 70%; inactive = the rest.

Assays:
[1] = NCI Yeast Anticancer Drug Screen. Data for the rad50 strain (AID 155);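 note: 0% = growth of vehicle-only cultures of the same strain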; details: S. cerevisiae rad50 strain growth inhibition; at 50.0 µM; active compounds read high
Summary of the method: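 Growth of the mutant yeast was measured after compound exposure and referenced to vehicle-treated cultures.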

[2] = NCI Yeast Anticancer Drug Screen. Data for the mec2-1 strain (AID 157); details: S. cerevisiae mec2-1 strain, at 50.0 µM, active compounds read high
Summary of the method: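 Mutant yeast (mec2-1) grown with compound; growth inhibition relative to vehicle control reported.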

[3] = NCI Yeast Anticancer Drug Screen. Data for the sgs1 mgt1 strain (AID 161);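 note: 0% = growth of cultures given vehicle only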; details: S. cerevisiae sgs1 mgt1 strain, at 50.0 µM, active compounds read high
Summary of the method: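 Percent growth inhibition was derived by comparing compound-exposed mutant yeast with vehicle-exposed cultures. The strain carries alterations in DNA damage repair.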

[4] = NCI Yeast Anticancer Drug Screen. Data for the cln2 rad14 strain (AID 165);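 note: 0% = growth equal to vehicle treated cultures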; details: S. cerevisiae cln2 rad14 strain, at 50.0 µM, active compounds read high
Summary of the method: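 Readout is yeast growth inhibition versus vehicle-treated controls, using a strain with cln2 and rad14 alterations exposed to compound.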

[5] = NCI Yeast Anticancer Drug Screen. Data for the bub3 strain (AID 167); details: S. cerevisiae bub3 mutant strain, at 50.0 µM, active compounds read high
Summary of the method: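 Whole-cell yeast assay. The mutant strain was incubated with compounds, and growth inhibition was determined by comparison with vehicle-treated cells.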

[6] = NCI Yeast Anticancer Drug Screen. Data for the mlh1 rad18 strain (AID 175); details: S. cerevisiae mlh1 rad18 strain growth inhibition; at 50.0 µM; active compounds read high
Summary of the method: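 Genetically defined yeast (DNA repair-deficient) exposed to compounds; growth inhibition determined relative to vehicle.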

Measured: growth inhibition

CCOC(=O)N1CCN(C(=O)OCC)C(C)C1 (stereo unspecified)
inactive: [1] 4.45% | [2] -0.7% | [3] -8.8% | [4] -20.1% | [5] 6.35% | [6] -8.6%

CCCCCCCCCSc1nc2ccccc2s1
inactive: [1] 12.8% | [2] 6.25% | [3] 18.2% | [4] 5.45% | [5] 14.5% | [6] -10.1%

COc1ccc2c(c1OC)C1=NCCc3cc4c(cc3C1(OC)C2=O)OCO4 (stereo unspecified)
inactive: [1] -7.15% | [2] 0.75% | [3] 7.05% | [4] 16.8% | [5] 13.7% | [6] -1.2%

COC(=O)C1=NOC(Cc2ccccc2)C1 (stereo unspecified)
inactive: [1] 10.3% | [2] 6.95% | [3] 0.15% | [4] -35.4% | [5] 6.45% | [6] -4.85%

O=[N+]([O-])c1ccc(NC2CCCCC2)nc1
inactive: [1] 14% | [2] -9.85% | [3] 13.9% | [4] 7.65% | [5] 42.6% | [6] -1.55%

Fc1ccccc1N=Cc1ccc(C=Nc2ccccc2F)cc1
inactive: [1] 3.85% | [2] -11.2% | [3] 23.9% | [4] 21.3% | [5] 45.6% | [6] 26.4%

C=C(C)C(O)C(O)C(=C)C (stereo unspecified)
inactive: [1] -6.35% | [2] -17.8% | [3] -15.6% | [4] -1.7% | [5] 12.9% | [6] -4%

O=C(OC(=O)c1ccc(Cl)cc1)c1ccc(Cl)cc1
inactive: [1] -4.65% | [2] 25.9% | [3] 5.45% | [4] -8.15% | [5] -9.2% | [6] -7.35%

C=C1C(=O)OC2/C=C(\C)CC/C=C(/C=O)C(OC(=O)C(C)C)C(O)C12 (stereo unspecified)
inactive: [1] -12.2% | [2] -55.4% | [3] 17.6% | [4] -7.25% | [5] -42.1% | [6] -31.6%

N#Cc1ccc(OC(=O)Nc2ccccc2C(F)(F)F)cc1
inactive: [1] 2.4% | [2] -18.9% | [3] -5.2% | [4] -2.1% | [5] -14.9% | [6] -0.85%

O=C(c1ccc(Cl)cc1)C(C(c1ccccc1[N+](=O)[O-])N1CCCCC1)N1CCCCC1 (stereo unspecified)
inactive: [1] -15.1% | [2] -0.3% | [3] -10.4% | [4] -30.8% | [5] -23.6% | [6] 2.15%

O=S(=O)(OCC1CC2CCC1CC2)c1ccc(Br)cc1 (stereo unspecified)
inactive: [1] -17.1% | [2] 1.9% | [3] 9.35% | [4] 0.8% | [5] 10.2% | [6] -22.9%

N#Cc1c(-c2ccc([N+](=O)[O-])cc2)c(C#N)c(=O)n(NS(=O)(=O)c2ccccc2)c1-c1ccccc1
inactive: [1] 7.1% | [2] 13.3% | [3] -2.45% | [4] 4.05% | [5] 6.25% | [6] 26.4%

O=C(NNC(=O)c1ccncc1)c1ccncc1
inactive: [1] -22.9% | [2] 1.2% | [3] -9.45% | [4] -30.3% | [5] -2.4% | [6] -23.9%

O=[N+]([O-])c1cccc(CO)c1
inactive: [1] -9.75% | [2] 17.1% | [3] -1.15% | [4] 8.6% | [5] -7.35% | [6] -5.7%

CCCCCCCOCC(=O)OC
inactive: [1] 3.6% | [2] -0.7% | [3] 2% | [4] -21.2% | [5] 10.2% | [6] 1.45%

COc1ccc(/C=C/c2cc(O)cc(OC3OC(CO)C(O)C(O)C3O)c2)cc1O (stereo unspecified)
inactive: [1] -2.4% | [2] 10.5% | [3] -5.5% | [4] 7.55% | [5] 8.7% | [6] 10.8%

Cc1cc(Cl)c2c(C)ccc(C)c2n1
inactive: [1] -4.25% | [2] -31.9% | [3] 9.85% | [4] 5.7% | [5] 4% | [6] 8.95%

O=S1(=O)C2CCCCCC2(N2CCOCC2)C1C1CCCCC1 (stereo unspecified)
inactive: [1] 16.7% | [2] 22.4% | [3] -0.45% | [4] 25.4% | [5] 6% | [6] 15.1%

O=C(NC(=S)Nc1ccc2ccccc2c1)c1ccc(Cl)cc1Cl
inactive: [1] -1.45% | [2] 1.2% | [3] 28.2% | [4] -10.6% | [5] 23.4% | [6] -41.1%

CC1=CC(=O)c2cccc(NC3=NCCO3)c21
inactive: [1] -31.3% | [2] -20.8% | [3] -2.95% | [4] -28.9% | [5] -2% | [6] -29.2%

Cc1cccc2c1Oc1ccccc1C2NC(=O)OCCc1ccccc1 (stereo unspecified)
inactive: [1] -14.3% | [2] -8.25% | [3] -7.25% | [4] -9.15% | [5] -8.05% | [6] 1.25%

CC(=O)Nc1ccc2oc(C)nc2c1
inactive: [1] 23.9% | [2] -1.3% | [3] 8.3% | [4] 8.7% | [5] 13.2% | [6] 20.6%

CCCC(=O)Nc1cccc(C(F)(F)F)c1
inactive: [1] 7.65% | [2] 19.6% | [3] -11.4% | [4] 22.5% | [5] 26.9% | [6] 28.6%

CC(C)(C)c1ccc(N)cc1
inactive: [1] -37.7% | [2] -29.8% | [3] -10.9% | [4] -3.45% | [5] -2.65% | [6] -13.5%

O=C1CC2C3CC4(OCCO4)C4C3CC2C14 (stereo unspecified)
inactive: [1] 8.25% | [2] 2.45% | [3] 3% | [4] 8.65% | [5] 2.1% | [6] 5.8%

O=C1c2ccccc2CN1c1ccccc1
inactive: [1] -23% | [2] -25.6% | [3] -3.25% | [4] 6.45% | [5] -7.5% | [6] -2.7%

[CH3][Ge]([CH3])([CH3])/[C](=[C](\c1ccccc1)[Ge]([CH3])([CH3])[CH3])c1ccccc1
inactive: [1] 39.6% | [2] -3.5% | [3] 10% | [4] 9.6% | [5] -1.5% | [6] 9.65%

Cc1cc2c(=O)cc(-c3ccncc3)oc2c(C(=O)O)c1C
inactive: [1] 20.7% | [2] 0.2% | [3] -10.3% | [4] 20.5% | [5] 26.9% | [6] -5.5%

CC(C)C(NC(=O)c1ccccc1C(=O)O)c1ccccc1 (stereo unspecified)
inactive: [1] 6.3% | [2] -7.35% | [3] 7.1% | [4] 4.45% | [5] 29.6% | [6] -3.7%

CC(C)(O)c1cc2nc3ccccc3nc2n1CCO
inactive: [1] -19.6% | [2] -22.4% | [3] 8.45% | [4] 4.25% | [5] 4.25% | [6] -14.4%

NC(=O)c1ccc(Cl)c([N+](=O)[O-])c1
inactive: [1] 8.2% | [2] 2.85% | [3] -7.3% | [4] 6.45% | [5] -31.3% | [6] 2.15%

CSc1cnc2ccccc2c1Sc1c[nH]c2ccccc2c1=O
inactive: [1] -15% | [2] 3.65% | [3] 1.15% | [4] 11.8% | [5] -8.05% | [6] -12.4%

C=CCOc1ccc(N)c([N+](=O)[O-])c1
inactive: [1] 42.1% | [2] 41.5% | [3] 23.3% | [4] 14.1% | [5] 36.7% | [6] 2.85%

CN(C)CCNc1ncnc2nc(-c3ccc4ccccc4c3)[nH]c12
inactive: [1] -11% | [2] -20.9% | [3] 7.8% | [4] 11.6% | [5] 3.05% | [6] -18.6%

Nc1cn[nH]c(=O)n1
inactive: [1] -3.6% | [2] 20.6% | [3] 2% | [4] 13.3% | [5] 10.4% | [6] 2.7%

NCCc1c(-c2cccnc2)[nH]c2ccccc12
inactive: [1] -14.5% | [2] -9.1% | [3] -2.75% | [4] -25.4% | [5] 7.6% | [6] 1.1%

Cc1cc(OCc2ccc3ccccc3c2)ccc1Nc1cc(=O)[nH]c(=O)[nH]1
inactive: [1] 3.65% | [2] 33.6% | [3] 18.6% | [4] -4.55% | [5] 33.6% | [6] 24.4%

COc1cc(Cl)ccc1C
inactive: [1] -1.2% | [2] -1.75% | [3] 5.75% | [4] -14.3% | [5] 18.1% | [6] -16.6%

COc1ccc(C2OC(=O)C(=O)C2=O)cc1OC (stereo unspecified)
inactive: [1] -25.9% | [2] -25.4% | [3] -8.45% | [4] -17.4% | [5] 8.7% | [6] -8.65%

CN=C/C(C(C)=O)=C(\C)O
inactive: [1] 4.1% | [2] -0.05% | [3] -4.85% | [4] 3.6% | [5] 8.5% | [6] 0.65%
